Assay outcomes deposited in PubChem BioAssay by The Scripps Research Institute Molecular Screening Center.
A selection: hits, their analogues and other compounds. The true share with any hit is near 4.1%.
DAX1 inh-1 – DAX1 (NR0B1) inhibition, primary screen | inhibition, % at 6.8 µM | HEK293T StAR-luciferase reporter, SF-1/DAX-1 repression relief | 1.1% of 370,000 active;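 active = inhibition above the mean over all tested compounds plus 3 SD, cut at about 3.6% in these data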;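 also: 0% = DAX-1 cells with DMSO and 100% = cells lacking DAX-1 with DMSO; higher inhibition means more luminescence from relief of DAX-1 repression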
hgDAF12 agonist – agonists of H. glycines DAF-12 nuclear receptor; HEK293 GAL4-hgDAF12 UAS-luciferase reporter, agonist luminescence; normalized to butyrate control; activation, % at 6.8 µM; 1.8% of 370,000 active;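 active = activation above a cutoff set at the mean of all screened compounds plus 3 SD, cut at about 10% in these data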;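 also: 0% = DMSO wells and 100% = sodium butyrate wells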
DAX1 inh-2 – inhibits human nuclear receptor DAX1. inhibition, % at 6.75 µM. 0.99% of 340,000 active. AID 504766. HEK293 Gal4-DAX1 luciferase reporter, luminescence;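 active = inhibition above the mean over all tested compounds plus 3 SD, cut at about 4.2% in these data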;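 also: 0% = DAX1-transfected cells with DMSO and 100% = empty-vector control cells with DMSO; inhibition shows as a rise in luminescence from relieved DAX1 repression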
Target sequence (P51843 207-470 limits assumed): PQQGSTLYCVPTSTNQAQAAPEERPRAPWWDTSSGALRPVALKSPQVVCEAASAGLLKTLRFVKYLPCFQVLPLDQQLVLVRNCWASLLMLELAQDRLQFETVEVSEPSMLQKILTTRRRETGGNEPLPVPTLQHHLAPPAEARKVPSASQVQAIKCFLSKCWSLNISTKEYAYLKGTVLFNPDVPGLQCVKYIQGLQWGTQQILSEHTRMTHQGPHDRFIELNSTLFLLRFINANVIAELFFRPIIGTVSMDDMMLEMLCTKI
hcDAF-12 act – H. contortus DAF-12 activation, primary screen. 1.4% of 370,000 active. AID 652067. HEK293 hcDAF-12 lit1-tk-luc reporter, luminescence; 0% DMSO, 100% Δ7-dafachronic acid. activation, % at 6.8 µM;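 active = activation above the mean of all tested compounds plus 3 SD, cut at about 5.5% in these data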;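 also: 100% = response to 3 µM Δ7-dafachronic acid high control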
ssDAF12 agonist – activates DAF-12 receptor from parasite S. stercoralis; HEK293 ssDAF-12/GRIP1 lit1-tk-luc reporter, luminescence; % of 3 µM dafachronic acid response; activation, % at 6.8 µM; 1% of 370,000 active; AID 652126;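 active = activation above the mean over all tested compounds plus 3 SD, cut at about 0.9% in these data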;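 also: 0% = DMSO-only wells and 100% = 3 µM delta7-dafachronic acid wells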
Starred values were filed as active, the others as inactive; . = not tested or not shown.

SMILES | DAX1 inh-1 | hgDAF12 agonist | DAX1 inh-2 | hcDAF-12 act | ssDAF12 agonist
O=C(NCC(=O)N1CCCC(C(F)(F)F)C1)c1ccccc1Br (stereo not given) | 1 | 1 | -1 | 4 | 1.3*
Cc1csc(SCC(=O)Nc2sccc2C(N)=O)n1 | 0 | 11* | 0 | 0 | -1
Fc1c(F)c(F)c(CSc2nc3ccccc3[nH]2)c(F)c1F | 0 | 2 | -1 | -2 | -1
CCOC(=O)CSc1nnc2c3ccccc3n(C)c2n1 | 0 | 1 | -1 | -1 | -1
N#Cc1ccc(-c2nc3ccc(Cl)cn3c2Cc2cccc(F)c2)cc1 | 0 | 5 | . | -3 | -2
O=C(Nc1cc2c(cc1Br)OCCCO2)c1ccccc1 | 2 | 11* | 3 | 4 | 1
Cc1cc(=O)nc2c3ccccc3n(CC(=O)NCCC3=CCCCC3)n12 | -2 | 0 | 0 | 4 | 0
CN(C)CCNc1oc(-c2ccccc2F)nc1C#N | -1 | 0 | 5.9* | 0 | -2
c1ccc(-c2ccc(-c3ccncn3)cc2)cc1 | 2 | 12* | 3 | 0 | 0
C=CCN1C(=O)[C@H](CC(=O)N2CCCC2)[C@@]2(C(=O)OCC)CCCC=C12 | -1 | 3 | . | -1 | -1
CC(C)n1nnnc1C1c2ccccc2C(=O)N1CCc1ccccc1F (stereo not given) | 2 | 15* | . | 5.7* | 0
COc1cc(C(=O)Nc2ccc(S(=O)(=O)Nc3cc(C)nc(C)n3)cc2)cc(OC)c1OC | 1 | -2 | 6.4* | 0 | -1
CCOC(=O)C(NC(=O)NCc1ccc(F)cc1)(OCC)C(F)(F)F (stereo not given) | 0 | -3 | 0 | 1 | -1
Cc1cc(C)n2c(SCC(=O)NC3CCCCC3C)nnc2n1 (stereo not given) | 0 | 0 | 1 | -1 | -2
Cc1cc([N+](=O)[O-])nn1CC(=O)N(C)C1CCCCC1 | 0 | 0 | 2 | 6.3* | 1
CC(=O)c1cccc(Nc2ccc(-c3ccccc3F)nn2)c1 | 3.8* | 9 | 0 | 4 | -1
Cc1c(C)c2ccc(OCC(=O)Nc3cccnc3)c(C)c2oc1=O | 3.7* | 3 | 1 | 3 | -1
CCCCCCP(=O)(O)c1ccccc1 | 0 | -1 | 6.1* | -1 | -1
Nc1ccccc1-c1ccc(Cl)cc1 | 4.1* | 2 | -1 | 1 | -1
O=C(O)c1ccc(/C=N/Nc2ncc(Cl)cc2Cl)cc1 | 0 | 3 | 6.5* | 4 | -1
O=C(N/N=C/c1c[nH]c2ccccc12)c1cc(-c2ccccc2)n[nH]1 | 0 | 2 | 1 | 1 | 0
O=C(O)CCc1ncc(C(F)(F)F)cc1Cl | 0 | -1 | 0 | -2 | -1
COc1ccccc1C1N=C(c2ccccc2C)NO1 (stereo not given) | 1 | 10* | 0 | 2 | 0
CNC(=O)CCc1nc(-c2ccc(C(C)C)cc2)no1 | . | 5 | . | 1 | 0
COc1cc2c3c(c1)c(N=NC(N)=S)c(O)n3C(C)(C)C=C2C | 0 | 0 | 7.1* | -1 | 0
SMILES | DAX1 inh-1 | hgDAF12 agonist | DAX1 inh-2 | hcDAF-12 act | ssDAF12 agonist
CCC[C@H]1[C@@H](NC(=O)C2CCC2)CC[C@@]23CCCN2C(=O)CCC[C@@H]13 | . | -2 | . | -1 | -1
N=c1c2c(-c3ccccc3)c(-c3ccccc3)n(CCc3ccccc3)c2ncn1C1CCC(O)CC1 (stereo not given) | -2 | -5 | . | 0 | -1
Cc1ccc2c(c1)c(N=Nc1ccc([N+](=O)[O-])cc1)c(O)n2C | 0 | 0 | 1 | 6.0* | 0
COC(=O)C(Cc1c[nH]c2ccccc12)NC(=O)c1cncc(Br)c1 (stereo not given) | 0 | 1 | 1 | 5 | 0
OC(c1ccco1)c1nc(-c2cccs2)cs1 (stereo not given) | 1 | 5 | . | 5.8* | 1.4*
Cc1ccnc(NC(=O)CNC(=O)c2cccs2)c1 | 0 | 2 | 4 | -1 | -1
COc1cccc(C(=O)N[C@H](C(=O)N2CCC[C@H]2C(=O)NCCc2ccccc2Cl)C(C)C)c1 | -1 | 2 | . | 2 | -1
Cc1ccc2nc(-c3ccc(SCC(=O)O)nc3)[nH]c2c1 | 1 | 6 | -1 | 1 | 0
CC1(C)CC(=O)/C(=N/Nc2ccc(Cl)cc2)CO1 | 3 | 11* | 4.5* | 1 | -1
Cc1cccc(Cn2cc(COC(=O)NCCc3c[nH]c4ccccc34)nn2)c1 | -1 | 1 | . | -1 | -1
COc1cccc(NC(=O)N2CC[C@@H]3[C@H]2c2cc(-c4cccc(C#N)c4)ccc2N(C)[C@@H]3CO)c1 | -3 | -3 | . | -3 | -2
Cc1ccc(O)c(NC(=O)c2cc(-c3cccs3)on2)c1 | 1 | 11* | 1 | 2 | 0
O=C(CCS(=O)(=O)c1cccs1)NC1CCCCCC1 | 1 | 12* | 2 | 1 | 0
O=C(c1cccc(C(F)(F)F)c1)N1CC[C@H]2[C@H](CCCN2Cc2ccccc2)C1 | -1 | -1 | . | -1 | -1
CC(C)N1CCc2c(sc(NC(=O)C(F)(F)F)c2-c2nc3ccccc3s2)C1 | . | 9 | . | -1 | 0
COc1cccc(/C=C2\CC3(OC(=O)C(C)(C)C)CCCN2C3)c1 (stereo not given) | 1 | -1 | . | -2 | -1
Cc1ccc(Nc2nnc(SCC(=O)Nc3ccccc3[N+](=O)[O-])s2)cc1 | -1 | -1 | -2 | -1 | -1
COc1ccc(C(=O)NC(=S)NNC(=O)c2cnccn2)cc1OC | 0 | 5 | 4.9* | -1 | -1
CSc1ccccc1C(=O)N1CCc2ccc(NC(=O)c3ccccn3)cc2C1 | 3 | 11* | 1 | 3 | -1
CCN(CC)c1ccc(NC(=O)c2cc3c(C)nn(-c4ccccc4)c3s2)cc1 | -1 | 0 | . | 0 | -2
COC(=O)[C@]12C[C@H](CC(=O)NCc3ccc(C)o3)C(=O)N(CCC3=CCCCC3)C1=C[C@H](COCc1ccccc1)O[C@@H]2C | -1 | 2 | . | -2 | 0
CC1CCCCC12NC(=O)N(CC(=O)N1CCc3ccccc31)C2=O (stereo not given) | -1 | 2 | 0 | 5.8* | 1
COc1cc([N+](=O)[O-])cc(/C=N/NC(=O)Cn2nc(C)cc2C)c1O | 0 | -1 | 1 | -2 | -2
COc1ccc(NC(=O)C(c2ccccc2F)n2c(=O)c(-c3cc4ccccc4[nH]3)nc3ccccc32)cc1 (stereo not given) | 0 | 12* | . | 4 | 1
O=C(Nc1ccc(Cl)cc1)[C@@H]1[C@@H]2C(=O)N(c3cccc(F)c3)C(=O)[C@@H]2[C@H]2C=CC=NN21 | 0 | 2 | -1 | 1 | -1
N#CCCn1cc(/C=C/C(=O)O)c(-c2ccc(F)cc2)n1 | 2 | 3 | 5.4* | 5 | -1
CCCC(=O)Nc1sc(C(=O)Nc2cccc(N)c2)c(C)c1C(=O)OC | 3.9* | 7 | 0 | 1 | -1
COC(=O)[C@]12C[C@H](CC(=O)N3CCC(c4ccccc4)CC3)C(=O)N(CCC3=CCCCC3)C1=C[C@H](C(C)C)O[C@@H]2C1CC1 | 0 | 0 | . | 0 | -1
O=c1[nH]c(S)c(/C=C2\C=Nc3ccccc32)s1 | 0 | 2 | . | 4 | 1.2*
